Source: PubChem (Sanford-Burnham Center for Chemical Genomics)
DUSP3 inh = VHR1 (DUSP3) phosphatase inhibition; P51452; recombinant VHR phosphatase, colorimetric substrate read-out; inhibition, % at 20 µM; 0.7% of 50,000 active; AID 1992; in the data active = inhibition above about 60%
Target sequence (P51452 whole entry, looked up): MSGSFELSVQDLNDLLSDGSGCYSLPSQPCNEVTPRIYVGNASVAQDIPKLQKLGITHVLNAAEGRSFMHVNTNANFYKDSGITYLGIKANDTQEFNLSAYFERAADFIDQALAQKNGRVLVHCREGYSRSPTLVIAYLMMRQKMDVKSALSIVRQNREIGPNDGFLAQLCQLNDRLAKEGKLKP
* = called active by the depositor. The full list was thinned out, with hits kept by preference.

SMILES	DUSP3 inh
COc1ccc(/C=C(\NC(=O)c2ccccc2)C(=O)NCC(C)C)cc1	-22
Cn1c(-c2ccc(-c3nc4cnccc4n3C)cc2)nc2cnccc21	71*
Cc1ccc(/C=C(\C#N)c2nc(-c3cccc(Br)c3)cs2)o1	88*
CCCCOC(=O)c1ccc(NC(=O)CSc2ccccn2)cc1	5
CN1C(=O)/C(=C\c2ccc([N+](=O)[O-])o2)SC1=S	-4
CCOC(=O)C1=NNC(C(=O)OCC)(C(=O)OCC)C1c1ccccc1 (stereo unspecified)	101*
C(/C=C/c1ccco1)=N/N1CCN(c2ccccc2)CC1	41
Cc1ccc(N2NC(=O)/C(=C/c3cc([N+](=O)[O-])ccc3Cl)C2=O)cc1C	64*
CC(C)c1ccc(N2C(=O)NC(=O)/C(=C/c3cccc([N+](=O)[O-])c3)C2=O)cc1	6
Cc1cc(/C=C2\C(=O)NC(=S)N(c3cccc(Br)c3)C2=O)c(C)n1C	-13
CC(=O)/C=C/c1ccc(-c2cc(Cl)ccc2Cl)o1	-5
COc1ccccc1NC(=O)Cc1ccccc1[N+](=O)[O-]	-12
O=c1[nH]c(=S)n(-c2ccc(Cl)c(Cl)c2)c(O)c1/C=C1/C=Nc2ccccc21	-3
O=C(O)c1cccc2c1NC(c1cccc3ccccc13)C1CC=CC21 (stereo unspecified)	23
Cc1ccc([N+](=O)[O-])cc1-c1ccc(/C=C2\C(=O)NC(=O)N(c3ccc(Cl)cc3)C2=O)o1	-30
O=c1[nH]c(=S)[nH]c2sc3c(c12)CCN(Cc1ccccc1)C3	51
CCOc1ccc(Cl)cc1/C=C1\C(=N)N2N=C(CC)SC2=NC1=O	-9
CC(=O)Nc1nonc1-c1nc2ccccc2n1Cc1ccc(C(C)(C)C)cc1	-11
CN1C(=O)NC(=O)/C(=C/c2ccc(I)o2)C1=O	2
COC(=O)c1ccc2c(c1)C1C=CCC1C(c1cccc3ccccc13)N2 (stereo unspecified)	47
O=C1NN(c2ccccc2)C(=O)/C1=C/c1ccc(-c2cccc([N+](=O)[O-])c2)o1	-1
Cc1ccc(C(=O)NCc2ccccn2)cc1[N+](=O)[O-]	6
CCOC(=O)c1c(NC(=O)c2ccc(Cl)c(Cl)c2)sc(C(=O)Nc2ccccc2F)c1C	-12
CC1C(C(=O)N(C=O)c2cccc([N+](=O)[O-])c2)C2C=CC1C21CC1 (stereo unspecified)	-19
C/C(=N\NC(=O)c1ccncc1)c1ccc(C)cc1	-13
